# From PubChem BioAssay
# Menin-MLL FL inh: qHTS Assay for Inhibitors Targeting the Menin-MLL Interaction in MLL Related Leukemias: Competition With Fluorescein Labeled MLL-derived Peptide | 290,000 tested, under 10 active | Fluorescence polarization, fluorescein-MLL peptide displacement from menin | AID 1766, 2009 | FP activity change, % at 61.4 µM; active = well fitted curve in the direction sought with a large enough effect in the polarisation, not every such curve was filed as active; inconclusive = small, poorly fitted or top-dose-only effect, or effect the other way, or a change in a side signal; inactive = no such curve, though single readings can be large or run the other way; the % refers to the polarisation; note: % of control where 0% means no effect
# Tb PFK inh: qHTS Assay to Find Inhibitors of T. brucei phosphofructokinase | ATP-dependent 6-phosphofructokinase (Trypanosoma brucei brucei), O15648 | T. brucei PFK, ADP-Glo luminescence | Potency, µM (highest dose often 57.5 µM), for inactives: at the top dose activity, negative = inhibition, actives largely listed as inhibitors | 330,000 compounds, 0.17% hits | AID 485367, 2010; active = well fitted inhibition curve with a large enough effect; inconclusive = small, poorly fitted or top-dose-only effect, or effect the other way;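 note: potency is the fitted concentration of half-maximal effect; 0% = uninhibited 1x PFK enzyme wells and -100% = no-enzyme wells; nearly all actives have a fitted effect of over 60% in size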
#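 ADP-Glo luminescence quantified ADP after 45 min at room temperature, with 1.25 nM T. brucei PFK, 0.1 mM ATP and 0.5 mM fructose-6-phosphate in pH 8.0 TEA buffer. qHTS titrations up to 57 µM; curves classified by quality.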
# Menin MLL FP TR: qHTS Assay for Inhibitors Targeting the Menin-MLL Interaction in MLL Related Leukemias: Competition With Texas Red Labeled MLL-derived Mutant Peptide | O00255 | Menin + Texas Red MLL mutant peptide, fluorescence polarization | Potency, µM (series often up to 61.6 µM), inactives show top-dose FP activity change, negative = inhibition, usual class: inhibitors | 270,000 compounds, 0.23% hits | AID 1768, 2009; active = well fitted inhibition curve with a large enough effect in the polarisation, with a control signal flat, not every such curve was filed as active; inconclusive = small, poorly fitted or top-dose-only effect, or effect the other way, or a change in a side signal; inactive = no such curve, though single readings can be large or run the other way; the % refers to the polarisation; note: potency is the fitted concentration of half-maximal effect; % of control where 0% means no effect
# MLL CXXC-DNA inh: qHTS Fluorescence Polarization Assay for Inhibitors of MLL CXXC domain - DNA interaction; Histone-lysine N-methyltransferase 2A (Homo sapiens), Q03164; MLL-CXXC / FITC-HOXA9 DNA fluorescence polarization; Potency, µM (doses to about 115 µM), for inactives: at the highest dose activity change, negative = inhibition, most hits filed as inhibitors; 290,000 compounds, 0.037% hits; active = well fitted inhibition curve with a large enough effect in the polarisation, with a control signal flat, not every such curve was filed as active; inconclusive = small, poorly fitted or top-dose-only effect, or effect the other way, or a change in a side signal; inactive = no such curve, though single readings can be large or run the other way; the % refers to the polarisation; note: potency is the fitted concentration of half-maximal effect
#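 Purified MLL-CXXC (added from a 7 uM solution) was preincubated 5 min at ambient with pinned compounds in 50 mM Tris-HCl pH 7.5, 50 mM NaCl, 1 mM DTT, 0.05% BSA. Fluorescein-labeled HOX-A9 DNA (50 nM solution) followed, 30 min, then polarization read.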
# GoLoco inh red: qHTS Assay for Inhibitors of RGS12 GoLoco Motif Activity (Red Fluorophore); Potency, µM (series often up to 61.6 µM), without a hit: at the highest dose activity, negative = inhibition, actives largely listed as inhibitors; Guanine nucleotide-binding protein G(i) subunit alpha-1 (Homo sapiens), P63096; Gai1:RGS12 GoLoco peptide FP, rhodamine, 10 min; 230,000 compounds, 0.44% hits; active = well fitted inhibition curve with a large enough effect, not every such curve was filed as active; inactive = no such curve, though single readings can be large or run the other way; note: potency is the fitted concentration of half-maximal effect; % is set by controls: 0 for no effect and ±100 for the full control effect; nearly all actives have a fitted effect of over 30% in size
# The depositor's hits bear a star; ? = inconclusive; nt = no result shown; [ ] = remark or other dose. This is a sample that favours compounds with a hit; in the whole collection about 0.43% have one here.
SMILES,Menin-MLL FL inh,Tb PFK inh,Menin MLL FP TR,MLL CXXC-DNA inh,GoLoco inh red
CN(CCOCCOc1ccc2ccccc2c1)Cc1ccccc1,-2.7,1.9%,-3.3%,-1.5%,-4.0%
c1cncc(CNc2cc(-c3ccoc3)ncn2)c1,?,nt,-17.9%,nt,12.6µM*
CCCCCCCn1ccc(=N)cc1,1.9,-0.1%,-7.6%,17.9%,15.8µM*
CCn1c2c(c(C)cc1=O)C(=O)CC(C)(C)C2,5.2,0.6%,-5.7%,1.8%,-9.4%
C=CCOC[C@@H]1CN2[C@H](c3ccc(Br)cc3)[C@@H](C)CC[C@H]2C(=O)O1,-2.8,nt,-0.9%,nt,-0.1%
CCC1OC(=O)C[C@@H](O)[C@H](C)[C@@H](OC2OC(C)CC(N(C)C)C2O)[C@@H](CC=O)C[C@@H](C)C(=O)/C=C/[C@]2(C)OC2C1C (some centres not stated),1.1,nt,0.7%,-1.1%,nt
CC1=C/C(=C(/c2ccc(O)c(C)c2)c2ccccc2C(=O)O)C=CC1=O,nt,nt,nt,nt,1.0%[14.2 µM]
Cc1nc2ccccc2n2c(O)c(CC(=O)O)cc12,?,6.4%,-27.3%,?,12.6µM*
CCCCC(CC)C1OCC(C[N+]2(C)CCOCC2)O1 (configuration not stated),1.6,0.0%,-19.1%,-3.6%,10µM*
Oc1ccc(Nc2nc3ccccc3nc2Nc2ccc(O)cc2)cc1,5.6,-5.3%,?,1.9%,2.51µM*
C(=N\NC1=Nc2cccc3cccc1c23)/c1ccccc1,nt,-3.6%,?,-17.5%,104.6%
COc1c(O)cc2c(c1O)C1OC(CO)C(O)C(O)C1OC2=O (configuration not stated),nt,-0.5%,nt,nt,nt
O=c1c(-c2ccccc2)nc2cnc(N3CCOCC3)nc2n1C1CC1,-6.7,nt,?,nt,-11.8%
CCOCCCNC1=C(Cl)C(=O)c2ccccc2C1=O,-1.4,?,nt,-12.8%,3.16µM*
CC(=O)N1c2ccccc2[C@@H](C)[C@@H]1C,nt,9.4%,nt,nt,nt
CC(C)(C)c1ccc(S(=O)(=O)/C=C/C#N)cc1,3.1,nt,-0.5%,-2.5%,4.6%
C#C[C@]1(O)CC[C@H]2[C@@H]3CCC4=CC(=O)CC[C@]4(C)[C@H]3CC[C@@]21C,0.2,-1.9%,6.3%,1.3%,14.4%
O=C(CCC(=O)OCC(=O)c1ccc(-c2ccccc2)cc1)Nc1cccc(Cl)c1,-0.7,-4.0%,25.1µM*,19.3%,3.3%
COc1cc2nc(SCc3ccc(Cl)cc3Cl)n(Cc3cccs3)c(=N)c2cc1OC,0.5,0.5%,39.8µM*,21.5%,4.9%
CCOc1ccc2nc(NC(=O)c3cccc(-c4cc5ccccc5oc4=O)c3)sc2c1,0.9,5.3%,-27.7%,5.8%,5.1%
C=CCC(O)(/C=C/c1ccccc1)c1ccccc1 (configuration not stated),3.4,nt,-11.6%,nt,4.0%
COc1cccc(-c2nnc3n2N=C(c2c(OC)cccc2OC)CS3)c1OC,2.0,nt,0.7%,nt,nt
CC[N+](CC)(CC)CCCCOc1ccc2c(c1)C(=O)c1cc(OCCCC[N+](CC)(CC)CC)ccc1-2,-11.0,1.3%,nt,?,-24.3%
CC(C)n1cc(/C=C2/SC(=O)N(CC(=O)Nc3ccc4c(c3)OCO4)C2=O)c2ccccc21,2.2,0.3%,7.94µM*,14.1%,20.4%
CCOc1ccccc1-c1nnc2n1N=C(c1cc(OC)ccc1OC)CS2,1.4,nt,-17.9%,nt,nt
SMILES,Menin-MLL FL inh,Tb PFK inh,Menin MLL FP TR,MLL CXXC-DNA inh,GoLoco inh red
CN1CCc2c(sc(N)c2C(=O)O)C1,-21.9,-4.1%,-8.1%,1.4%,-4.7%
Cn1cc(/C=C2\SC(=S)N(NC(=O)c3ccccc3Cl)C2=O)c2ccccc21,?,-3.2%,?,?,-82.0%
c1ccc(N2CCOCCOCCOCCOCCOCC2)cc1,2.1,-4.5%,8.7%,5.0%,15.2%
CCn1c(C)c2c([n+]1CC)CC(C)(C)CC2=O,2.6,-0.1%,-2.8%,-3.6%,11.2µM*
C[N+]1(C)C2CCC1CC(OC(=O)c1ccccc1)C2 (configuration not stated),3.8,-1.4%,nt,0.0%,3.98µM*
C[N+](C)(C)CCCCCC(=O)/C=N/O,3.7,-3.9%,2.9%,-0.9%,2.51µM*
O=c1c(-c2ccccc2)nc2cnc(Nc3ccccc3)nc2n1C[C@H]1CCCO1,?,nt,37.4%,nt,-0.6%
Cc1ccccc1NC(=O)CCC(=O)OCC(=O)c1ccc(-c2ccccc2)cc1,-0.8,-3.0%,35.5µM*,-15.8%,7.1%
CC(=O)N1c2ccccc2C2(O)N=C(C)SC12 (configuration not stated),nt,-19.7%,nt,-0.2%,7.94µM*
[O-][n+]1onc2c1CCC(=N/O)/C2=N\Nc1ccccc1,7.9,3.9%,nt,-13.5%,14.1µM*
CCOc1ccc(/C=C/C2=Cc3c(sc(NC(=O)CSc4n[nH]c(N)n4)c3C#N)C(C)(C)C2)cc1,?,1.9%,7.94µM*,-22.9%,301.0%
Oc1ccc(Nc2nc(-c3ccccc3)nc3ccccc23)cc1,-1.9,0.0%,?,13.9%,nt
[O-][n+]1ccccc1SSc1cccc[n+]1[O-],1.1,nt,10.9%,-26.6%,-5.3%
CC1=CC(C)[C@@H]2COC(c3ccc(O)cc3)[C@H]1C2C (some centres not stated),-4.8,0.7%,0.1%,7.1%,nt
O=c1c2ccccc2nc(CN2CCCCCC2)n1-c1ccc(F)cc1,-27.1,1.8%,17.8µM*,9.7%,3.2%
CN1CCN(C(=O)COc2ccc(-c3nc4ccccc4s3)cc2)CC1,1.9,-0.1%,12.6µM*,-1.3%,20.4%
CCCCCCCC1=CC2=C(Cl)C(=O)C(C)(OC(C)=O)C(=O)C2=CN1C (configuration not stated),-3.9,nt,-9.0%,nt,-3.5%
Cc1ccc(NC2=CC(=O)c3sc(C)nc3C2=O)cc1,-13.6,nt,?,nt,nt
